Each structure is given as a SMILES string. Unmarked numbers belong to inactive results. Records with an inconclusive call do not appear. Activity calls are given as the source filed them. Unless noted, calls follow the shape of the dose curve; as a rule, active = well fitted curve in the direction sought with a large enough effect in the repeat runs; inconclusive = weak or mixed curves; inactive = no such curve, though single readings can be large; an effect the other way counts as inactive or inconclusive.

Assay [1] concerns the target Thyrotropin receptor (Homo sapiens) (UniProt P16473). In words: qHTS assay to identify small molecule agonists of the thyroid stimulating hormone receptor (TSHR) signaling pathway (AID 1224843; calls by dose curve; also: nearly all actives have a fitted effect of over 45% in size). The gist of the method: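 Steps: seed 800 TSHR-HEK293 cells per well; add test compound and hold 30 min at ambient temperature; dispense cAMP-d2 then anti-cAMP cryptate; incubate 1 h at ambient; measure fluorescence intensity.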
(In general: qHTS replaces the single test concentration by a dilution series.)

Assay [2] is described as follows: qHTS assay to identify small molecule agonists of the hypoxia (HIF-1) signaling pathway - cell viability counter screen (AID 1224844; calls by dose curve; also: nearly all actives have a fitted effect of over 50% in size; also: potency is read from the fitted curve at half-maximal effect). The gist of the method:
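Luminescent ATP content (CellTiter-Glo, 30 min, room temperature) served as the viability measure in HRE-bla ME-180 cells exposed to compounds for 17 hrs in low-serum medium (0.5% dialyzed FBS).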

Assay [3] in a line: qHTS assay to identify small molecule agonists of H2AX (AID 1224845; active = well fitted activation curve with a large enough effect in the signal ratio in the repeat runs, not every such curve was filed as active; the % refers to the signal ratio). In short, it runs like this:
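Wild-type CHO-K1 cells, plated overnight, exposed 3hr at 37C to 15 concentrations (0.76% DMSO final). Lysed, then HTRF anti-pH2AX (S139) cryptate and anti-H2AX-d2 antibodies, 24 hr room temperature; 665/620 nm emission read.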

The nature of assay [4]: qHTS assay to identify small molecule agonists of the hypoxia (HIF-1) signaling pathway (AID 1224846; active = well fitted activation curve with a large enough effect in the signal ratio in the repeat runs, not every such curve was filed as active; the % refers to the signal ratio). The gist of the method:
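Measured by blue/green FRET after loading CCF4-AM: beta-lactamase expressed from a hypoxia response element in ME-180 cells. Test agents were delivered in DMSO and left 17 hrs; cells had been plated 5 hrs earlier in low-serum (0.5% dialyzed FBS) medium.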

The nature of assay [5]: qHTS assay to identify small molecule antagonists of the estrogen related receptor (ERR) signaling pathway from Tox21 library (AID 1224848). Also: nearly all actives have a fitted effect of over 50% in size. Also: potency is read from the fitted curve at half-maximal effect. The gist of the method: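 Luminescent reporter read-out (ONE-Glo) from NTP's ERR cell line after 18 h treatment at 37 C with DMSO-dissolved Tox21 compounds; cells pre-plated 6 h beforehand at 2,000 per well.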
Assay [6] is described as follows: qHTS assay to identify small molecule agonists of the estrogen related receptor (ERR) signaling pathway from Tox21 library (AID 1224849; calls by dose curve; also: nearly all actives have a fitted effect of over 15% in size). As to conditions: ERR reporter cell line, ONE-Glo luciferase, 18 h; at 92.4 µM (top of the series) unless noted. In short, it runs like this:
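We plated ERR reporter cells, waited 6 h, added compounds in DMSO by pin tool and incubated them 18 h at 37 C. ONE-Glo was then added and luminescence read after 30 min.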

Assay [7] in a line: qHTS RealTime-Glo MT Cell Viability Assay in HepG2 cells - 24 hour (AID 1224867). Also: nearly all actives have a fitted effect of over 50% in size. The gist of the method:
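Luminescence read-out: viable HepG2 cells reduce a prosubstrate to a NanoLuc substrate, giving a signal proportional to live cell number. Reads taken at 0, 8, 16, 24, 32 and 40 h of compound exposure at 37 C.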

Assay [8] in a line: qHTS RealTime-Glo MT Cell Viability Assay in HEK293 cells - 32 hour (AID 1224868). Also: nearly all actives have a fitted effect of over 50% in size. Also: potency is read from the fitted curve at half-maximal effect. As to activity change, negative = cytotoxic: top concentration of the series differs between compounds. The gist of the method: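 Nonlytic real-time viability readout: viable cells convert prosubstrate to NanoLuc substrate, giving luminescence proportional to live cell number. HEK293, 600 cells/well, compound added after 5 h, continuous culture at 37 C.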
Assay [9] in a line: A CellTox Green Cytotoxicity Assay to monitor cytotoxicity in HEK293 cells - 0 hour (AID 1224869). Also: nearly all actives have a fitted effect of over 50% in size. In short, it runs like this: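 Each value comes from one timepoint of a single continuous run in which HEK293 cells with CellTox Green were exposed to compound for up to 40 h at 37 C, dye fluorescence rising with cell death.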
A short description of assay [10]: qHTS assay to identify small molecule agonists of H2AX - cell viability counter screen (AID 1224847; calls by dose curve; also: top concentration of the series differs between compounds; nearly all actives have a fitted effect of over 30% in size). The gist of the method: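 We seed wild-type CHO-K1 cells overnight, treat them for 3 hr at 37C with compounds in 15-concentration series, and quantify remaining viability by CellTiter-Glo luminescence.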
% is scaled to controls: 0 for no effect and ±100 for the full control effect.

Sequence of Thyrotropin receptor (Homo sapiens) (P16473 whole entry, looked up): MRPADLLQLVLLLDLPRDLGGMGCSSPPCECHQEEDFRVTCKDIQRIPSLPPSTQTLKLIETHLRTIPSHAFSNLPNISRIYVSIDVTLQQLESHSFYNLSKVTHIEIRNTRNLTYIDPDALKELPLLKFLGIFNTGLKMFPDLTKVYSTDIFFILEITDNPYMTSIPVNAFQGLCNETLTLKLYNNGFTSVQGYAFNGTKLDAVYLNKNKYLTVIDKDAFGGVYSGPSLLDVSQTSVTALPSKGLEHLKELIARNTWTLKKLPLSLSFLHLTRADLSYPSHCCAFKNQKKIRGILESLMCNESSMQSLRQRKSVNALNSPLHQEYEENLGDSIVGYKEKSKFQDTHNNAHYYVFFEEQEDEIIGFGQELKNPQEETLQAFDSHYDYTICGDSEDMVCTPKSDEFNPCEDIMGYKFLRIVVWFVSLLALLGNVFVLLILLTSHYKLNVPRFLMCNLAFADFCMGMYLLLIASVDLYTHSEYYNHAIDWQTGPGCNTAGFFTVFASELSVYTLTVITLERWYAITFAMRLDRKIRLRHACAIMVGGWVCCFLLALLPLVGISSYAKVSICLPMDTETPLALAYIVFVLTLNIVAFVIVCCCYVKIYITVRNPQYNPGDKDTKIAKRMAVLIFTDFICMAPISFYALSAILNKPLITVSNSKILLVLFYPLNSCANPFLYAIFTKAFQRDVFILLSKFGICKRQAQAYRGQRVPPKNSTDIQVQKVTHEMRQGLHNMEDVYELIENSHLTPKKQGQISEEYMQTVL

For `CC(C)c1cccc(O)c1`, the compound was called inactive in assay [1], in assay [3], in assay [4] and in assay [7]. Further, the Potency entry in assay [2], in [5], in assay [8] and in [9] was “inactive” in each case. For the same compound, the activity change, positive = activation in [6] was 1.69%.

Turning to `O=C(O)c1ccc[n+]([O-])c1`, the result in [1], in assay [3], in assay [4] and in [7] was inactive. Also, the Potency entry in assay [2], in assay [8] and in assay [9] was “inactive” each time.

Turning to `CCN1CCN(c2cc3c(cc2F)c(=O)c(C(=O)O)cn3C2CC2)CC1`, the compound was classed as inactive in assay [1], in assay [3] and in assay [7]. In addition, the Potency result in [2], in [10], in assay [8] and in assay [9] was “inactive” throughout.

As to `c1cc(CN2CCCCC2)cc(OCCCNc2nc3ccccc3s2)c1`, the call in [1], in assay [3] and in assay [4] was inactive. For the same compound, the Potency result in assay [2] and in assay [9] was “inactive” throughout. The results for the Potency in assay [5] and in assay [8] were 23.7 µM (active) and 9.52 µM (active), respectively. Also, in [6], the activity change, positive = activation was -31.8% [at 42.5 µM].

Turning to `Oc1ccc2c(c1)OC[C@@H](N1CCC(O)(c3ccc(F)cc3)CC1)[C@H]2O`, the Potency result in assay [2], in assay [10], in assay [5], in [8] and in assay [9] was “inactive” each time. The result in [3], in assay [4] and in [7] was inactive. Also, the activity change, positive = activation in assay [6] is 111% [at 42.5 µM] (active).

For the compound `COC(=O)CCCC(=O)O`, the compound was classed as inactive in assay [1], in assay [3] and in assay [7]. Further, the Potency entry in [2], in [8] and in assay [9] was “inactive” throughout.

As to `CCCOc1ccccc1-c1nc2n[nH]nc2c(=O)[nH]1`, the compound was classed as inactive in [1], in assay [3] and in [7]. Further, the Potency result in assay [2], in assay [10] and in assay [9] was “inactive” in each case.

On to `Nc1cc(C(Cl)=C(Cl)Cl)c(S(N)(=O)=O)cc1S(N)(=O)=O`, for which the call in assay [1], in assay [3] and in [7] was inactive. The Potency entry in assay [2], in assay [8] and in assay [9] was “inactive” each time.

As to `CCN1CCCC(OC(=O)C(c2ccccc2)c2ccccc2)C1` (configuration not stated), the result in [1], in assay [3] and in assay [7] was inactive. Also, the Potency result in assay [2], in assay [8] and in assay [9] was “inactive” each time.

With `O=[N+]([O-])c1ccc(Oc2ccc([N+](=O)[O-])cc2)cc1`, the Potency entry in assay [2], in assay [10], in assay [5] and in assay [9] was “inactive” each time. Besides, the compound was called inactive in [3], in assay [4] and in [7]. For the same compound, the activity change, positive = activation in assay [6] is -4.74%.

Consider `Cn1ccc2cc3c(cc21)CCN3C(=O)Nc1cccnc1`, for which the activation in assay [1] is 14.6% [at 19 µM]; in [4], -0.619% [at 15.8 µM]. Further, the values for the activity change, negative = cytotoxicity in assay [2], in assay [10] and in assay [7] were -7.99% [at 15.8 µM], 1.26% [at 31.6 µM] and -2.41% [at 15.8 µM], respectively. In [8], the activity change, negative = cytotoxic was -7.77% [at 15.8 µM]. Further, the cytotoxicity in assay [9] was -3.51% [at 15.8 µM].

With `CCCC(C)C(=O)O` (configuration not stated), the result in assay [1], in [3], in assay [4] and in assay [7] was inactive. For the same compound, the Potency entry in assay [10], in [8] and in [9] was “inactive” throughout. For the same compound, the Potency in assay [5] was 52.3 µM (active). In assay [6], the activity change, positive = activation was -46.3%.

Regarding `CC(C)(C)C(=O)/C=C/c1ccc(Cl)cc1`, the compound was classed as inactive in assay [1], in assay [4] and in assay [7]. Besides, the Potency entry in [2], in assay [10], in [5], in assay [8] and in assay [9] was “inactive” in each case. Besides, the activity change, positive = activation in assay [6] was 1.54%.

With `NC(=O)c1ncn([C@@H]2O[C@H](CO)[C@@H](O)[C@H]2O)c1O`, the outcome in assay [1], in assay [3] and in assay [7] was inactive. Moreover, the Potency entry in assay [2], in assay [10], in assay [8] and in assay [9] was “inactive” each time.

On to `CC(C)c1ccc2oc3nc(N)c(C(=O)O)cc3c(=O)c2c1`, for which the result in [1], in assay [4] and in assay [7] was inactive. Besides, the Potency entry in assay [2], in assay [10], in assay [5], in assay [8] and in assay [9] was “inactive” in each case. In addition, the activity change, positive = activation in assay [6] is 105% [at 42.5 µM] (active).

For the compound `COC(=O)C1=C(C)NC(C)=C(C(=O)OCC(C)=O)C1c1ccccc1[N+](=O)[O-]` (configuration not stated), the Potency result in [2], in assay [10], in assay [5], in assay [8] and in assay [9] was “inactive” throughout. Besides, the result in assay [3], in [4] and in [7] was inactive. Also, the activity change, positive = activation in assay [6] was -8.69% [at 42.5 µM].

As to `C1=C\CC/C=C\CC/C=C\CC/1`, the Potency entry in assay [2], in assay [10], in [5], in [8] and in assay [9] was “inactive” in each case. For the same compound, the compound was called inactive in assay [3], in assay [4] and in assay [7]. Besides, the activity change, positive = activation in assay [6] was 2.93%.

Regarding `CCCCN(CCO)CCO`, the Potency entry in assay [2], in [10], in assay [5], in [8] and in [9] was “inactive” each time. Further, the result in [3], in [4] and in assay [7] was inactive. Also, the activity change, positive = activation in assay [6] was 3.71%.

For `CC(C)(C)OC(=O)N1C[C@@H](F)C[C@H]1C(=O)O`, the result in assay [1], in [4] and in [7] was inactive. Further, the Potency entry in assay [2], in assay [10], in assay [8] and in assay [9] was “inactive” in each case.

For the compound `N#CC1(O)CCCCC1`, the call in assay [1], in [4] and in assay [7] was inactive. Moreover, the Potency result in assay [2], in assay [10], in assay [5], in assay [8] and in assay [9] was “inactive” each time. Moreover, in assay [6], the activity change, positive = activation is 7.59%.

Consider `CN(C)CCOC(c1ccc(Cl)cc1)c1ccccn1` (configuration not stated), for which the result in assay [1], in assay [3] and in assay [7] was inactive. In addition, the Potency entry in [2], in assay [10], in assay [8] and in [9] was “inactive” throughout.

For `CC(=O)OC(C)(C)C`, the Potency result in assay [2], in assay [10], in assay [5], in [8] and in assay [9] was “inactive” throughout. The result in assay [3], in assay [4] and in assay [7] was inactive. Further, the activity change, positive = activation in [6] was 0.24%.

Turning to `CN1[C@@H]2CC[C@H]1CC(NC(=O)n1c(=O)[nH]c3ccccc31)C2` (some centres not stated), the Potency entry in assay [2], in assay [10], in assay [5], in assay [8] and in assay [9] was “inactive” each time. Also, the compound was classed as inactive in assay [3], in assay [4] and in assay [7]. The activity change, positive = activation in [6] is 7.7% [at 42.5 µM].

Consider `CCN1CCCC1CNC(=O)c1cc(S(N)(=O)=O)ccc1OC` (configuration not stated), for which the compound was called inactive in [1], in assay [3] and in assay [7]. Moreover, in [2], the Potency is 17.4 µM (active). Moreover, the Potency result in [10] and in assay [9] was “inactive” in each case.
